CRFR2-BP ag: CRF-BP/CRF-R2 complex agonism. activation, % at 13.2 µM. 350,000 compounds, 0.46% hits. HEK293 CRF-R2/CRF-BP, calcium dye fluorescence (FLIPR); percent of saturating CRF peptide response;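 active = activation of at least 50%, plus an integration ratio under a set limit after plate pattern correction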
CRFBP-R2 block: antagonists of CRF-binding protein/CRF-R2 receptor complex | inhibition, % at 11.8 µM | AID 588475 | HEK293 CRF-R2/CRF-BP, CRF-induced calcium fluorescence | 350,000 compounds, 0.59% hits;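 active = inhibition of the ligand-induced calcium signal above about 50% at the single tested concentration, limit read from the data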
cardiac RTF act: increases calcium sensitivity of human cardiac regulated thin filaments; IANBD-labeled TnC RTF fluorescence at EC20 calcium; 0% EC20 calcium, 100% full calcium; activation, % at 7.2 µM; 340,000 compounds, 0.24% hits;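 active = activation above the mean over all tested compounds plus 3 SD, cut at about 30% in these data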;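 note: rise in fluorescence read as greater calcium sensitivity of cardiac thin filaments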
RTF Ca sens inh: cardiac RTF calcium desensitization; 340,000 compounds, 0.12% hits; IANBD-labeled cardiac RTF, Ca2+ fluorescence; inhibition, % at 7.15 µM; P19429+P45379;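 active = inhibition above the mean inhibition of all tested compounds plus 3 SD, cut at about 17% in these data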;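 note: assay run at fixed EC70 calcium of 1.6 mM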
Of the large screens only hits and unclear results are named; the others gave an inactive call. Hits are enriched below; roughly 1.3% of the tested compounds scored in any of these assays.

Cc1ccc(C)c(N2CCN(C(=O)c3cc4ccccn4n3)CC2)c1	CRFR2-BP ag 119, cardiac RTF act 103
Cc1cccc(OCCNC(=O)CCNS(=O)(=O)c2ccc3ccccc3c2)c1	none
Cn1c(=O)c(C#N)c(-c2ccc(F)cc2)c2cc(C(=O)c3cc(Cl)cc(Cl)c3O)cnc21	CRFBP-R2 block 52.6
Cn1nccc1NC(=O)Nc1cccc(Cl)c1Cl	cardiac RTF act 61
O=C1NC(=S)S/C1=C/c1ccc(Oc2cnccn2)cc1	none
CC1CCN(CCCNC(=O)c2ccc3c(Cl)c4c(nc3c2)CCCC4)CC1	none
CCCCN1CC(COCc2ccccc2)Oc2cccc(Oc3ccc(OC)cc3)c2S1(=O)=O (stereo not given)	none
COc1cc(-c2[nH]ncc2CN2CCN(c3cccc(C)n3)CC2)cc(OC)c1OC	none
O=C(Cc1ccc(Cl)cc1)Nc1ccccc1C(=O)N1CCCCC1	none
O=C(NC(=S)NCC1CCCO1)C(c1ccccc1)c1ccccc1 (stereo not given)	CRFBP-R2 block 55
CC(C)(C)c1ccc(C(=O)N2CCC(=O)N(C(CO)Cc3ccccc3)CC2)cc1 (stereo not given)	CRFR2-BP ag 51
N#C/C(=N\Nc1ccc(Cl)cc1)C(=O)c1ccsc1	none
CCCN1CCc2c(sc(NC(=O)c3ccc(S(=O)(=O)N(C)c4ccccc4)cc3)c2C(N)=O)C1	CRFR2-BP ag 99
C/C(=N\NC(=O)c1cc2c(s1)CCC(C)C2)c1ccncc1 (stereo not given)	none
CC(C)C1OC2(C)OC(=N)C1(C#N)C(C#N)(C#N)C2c1ccccc1 (stereo not given)	CRFR2-BP ag 62.5
CN1CCc2c(sc(NC(=O)c3ccc(S(=O)(=O)N4CCCC4)cc3)c2C(N)=O)C1	none
Cc1nc(C)n(C(Oc2ccc(Cl)cc2Cl)C(=O)C(C)(C)C)n1 (stereo not given)	none
CC(C)N1CCc2c(sc(NC(=O)c3ccc4ccccc4c3)c2C(N)=O)C1	CRFR2-BP ag 124.3
CCN1/C(=C/C=C2/SC(=Nc3cccc4ncccc34)N(C)C2=O)Sc2ccccc21	cardiac RTF act 41
CCOc1ccc(-c2cc(NC(=O)c3c(F)cccc3F)c(C(=O)O)s2)cc1	none
Cc1ccc(-n2c(Cl)c(Cl)[nH]c(=O)c2=O)cc1	CRFBP-R2 block 51
O=C(Nc1ccccn1)C1CCN(S(=O)(=O)c2ccc3ccccc3c2)CC1	CRFBP-R2 block 59
O=C(Nc1ccccc1F)C(=Cc1sc(N2CCOCC2)nc1-c1ccccc1)C(=O)Nc1ccccc1F	cardiac RTF act 30
Cc1cc(C(F)(F)F)n(-c2nc(C(=O)O)cs2)n1	none
CC1(C)CC(=O)C(=Cc2cn(-c3ccccc3)nc2-c2ccc(Cl)cc2)C(=O)C1	CRFR2-BP ag 58
COc1ccc(C(=O)NC(=S)Nc2ccc(Cc3ccncc3)cc2)cc1	none
NS(=O)(=O)c1ccc(CNC(=O)C2CCCN2C(=O)c2cccs2)cc1 (stereo not given)	none
O=c1[nH][nH]c2c(N=Cc3ccccc3O)ccc(F)c12	RTF Ca sens inh 34
O=c1cc(-c2ccccc2)[nH]n1-c1ccc([N+](=O)[O-])cc1	CRFBP-R2 block 51
CC(C)CNC(=O)COC(=O)c1c2c(nc3ccccc13)/C(=C/c1cccs1)CC2	none
S=c1[nH]c2ccccc2n2cccc12	none
O=C(Cn1cccc1C(=O)c1ccccc1)NCc1cccc(Cl)c1	none
COc1ccc(N(C(=O)c2ccco2)C(C(=O)NC2CCCC2)c2ccc(C)cc2)c(OC)c1 (stereo not given)	none
CC(C)N1CCc2c(sc(NC(=O)c3ccc(C(=O)c4ccccc4)cc3)c2C(N)=O)C1	none
CCOC(=O)CN1C(=O)S/C(=C/c2ccc3c(c2)n(C)c(=O)n3C)C1=O	none
O=S(=O)(NC1CCCCC1)c1ccc(Cl)nc1	none
COc1ccccc1N1C(=O)C2C(C(=O)c3ccccc3)=NN(c3ccccc3)C2C1=O (stereo not given)	none
CC(C)(C)CC(C)(C)NC(=O)/C=C/C(=O)O	none
C[C@H]1CN([C@@H](C)CO)C(=O)CCCn2cc(nn2)CO[C@@H]1CN(C)C(=O)Nc1ccc2c(c1)OCO2	none (no result: cardiac RTF act, RTF Ca sens inh)
Cc1cc(O)c(C=O)c2c1C(=O)Oc1c(CO)c(O)c3c(c1O2)C(O)OC3=O (stereo not given)	RTF Ca sens inh 30
Cc1c(N2C(=O)CSC2c2ccco2)c(=O)n(-c2ccccc2)n1C (stereo not given)	none
COc1ccc(NC(=O)NCC(C)CSc2ccc(C)cc2)c(OC)c1 (stereo not given)	none
Cc1ccc(/C=C2\SC(=S)N(Cc3ccccc3)C2=O)o1	none
COc1ccccc1C(=O)OCc1c(-c2ccccc2)ncc2ccccc12	none
CC1Sc2ccc(S(=O)(=O)N3CCC(C(=O)NCC(C)c4ccccc4)CC3)cc2NC1=O (stereo not given)	CRFBP-R2 block 53
Cc1ccc(N2C(=O)C3C(C(=O)c4ccccc4)=NN(c4ccccc4)C3C2=O)cc1 (stereo not given)	CRFR2-BP ag 90.3
CC(=O)c1ccc(N2CCN(C(=O)c3cccc(Oc4ccccc4)c3)CC2)cc1	CRFBP-R2 block 78
Oc1[nH]c2ccc(Br)cc2c1N=Nc1ccc(F)cc1	cardiac RTF act 467.4
CS(=O)(=O)N(CC(=O)O)Cc1cccc(CN(CC(=O)O)S(C)(=O)=O)c1	none
CCOC(=O)CN1C(=O)S/C(=C/C=C/c2ccc(N(C)C)cc2)C1=O	CRFR2-BP ag 89.8
COCCn1c(SCc2nnc(-c3ccccc3)o2)nc2sc3c(c2c1=O)CCC3	CRFBP-R2 block 54.8
N#C/C(=N\Nc1ccccc1Cl)C(=O)c1ccccc1	CRFBP-R2 block 85
CCN(CC)c1nc(C#N)nc(N(CC)CC)n1	none
O=C(NCc1ccccc1C(F)(F)F)c1cccc2c1C(=O)c1ccc(N3CCCCC3)cc1S2(=O)=O	CRFR2-BP ag 76
O=C(N/N=C/c1sc2ccccc2c1O)c1ccccc1	cardiac RTF act 47
CCCN1CCc2c(sc(NC(=O)c3ccc(S(=O)(=O)N(C)c4ccccc4)cc3)c2C(=O)NC)C1	CRFR2-BP ag 63
O=C1N/C(=C/c2ccc(N3CCCC3)cc2)C(=O)N1c1ccccc1	none
COc1ccc(C(=O)NC(=S)NNC(=O)c2ccccc2C)cc1	CRFR2-BP ag 116
O=C(Nc1nc2ccc(S(=O)(=O)N3CCCCC3)cc2s1)c1ccncc1	none
CC(C(=O)Nc1sccc1C(N)=O)N1C(=O)C2CC=CCC2C1=O (stereo not given)	CRFBP-R2 block 63.2
CC(C)N1CCc2c(sc(NC(=O)c3cc4cc([N+](=O)[O-])ccc4s3)c2C(N)=O)C1	CRFR2-BP ag 133.6
Fc1ccc(N=c2ssnc2Cl)c(F)c1	CRFR2-BP ag 69.8
O=C1/C(=N\S(=O)(=O)c2cccs2)C([n+]2ccc(CCCc3ccccc3)cc2)=C([O-])c2ccccc21	none (no result: cardiac RTF act, RTF Ca sens inh)
COC(=O)C(NC(=O)c1ccc(F)cc1)(Nc1ncc(S(=O)(=O)c2ccc([N+](=O)[O-])cc2)s1)C(F)(F)F (stereo not given)	CRFBP-R2 block 58
CC(=O)Nc1sc2c(c1-c1nc3ccccc3s1)CCN(C(C)C)C2	CRFR2-BP ag 80.3
NS(=O)(=O)c1cccc(NC(=O)CN2C(=O)C(=O)N(Cc3ccccc3)C2=O)c1	none

Source: PubChem BioAssay (several laboratories)
